Experimental data taken from PubChem BioAssay (NCATS).
The source made the active and inactive calls. Calls come from the whole dose curve; as a rule, active = well fitted inhibition curve with a large enough effect; inconclusive = small, poorly fitted or top-dose-only effect; inactive = flat fitted curve, though single readings scatter.

Target: Flap endonuclease 1 (Homo sapiens) (UniProt P39748)
Assay: qHTS Validation Assay for the Inhibitors of Human Flap endonuclease 1 (FEN1) (AID 488816)
Settings: FEN1 nuclease activity, fluorogenic DNA substrate; series mostly up to 57.1 µM
Text: The major human flap endonuclease FEN1 is an efficient structure-specific enzyme that recognizes and cleaves a 5'-unannealed DNA flap. It belongs to the RAD2 family nucleases, which are involved in DNA metabolism and are highly conserved in prokaryotes and eukaryotes. FEN1 is a key enzyme in DNA replication, repair and maintenance of genomic stability. 5'-flap removal by FEN1 is critical for Okazaki fragment processing during lagging strand DNA synthesis, long-patch base excision repair (LP BER), and regulating or facilitating recombination events. […] Deletion of the yeast FEN1 gene, i.e. rad27, results in an increased frequency of short DNA (3-32 bp) repeats, micro- and mini-satellite formation, trinucleotide repeat expansion, spontaneous recombination events, and a severe growth defect in association with cell cycle arrest in late S/G2 phase. […] Cells from fen1-/- blastocysts show increased apoptotic cell death after ionizing radiation treatment, and chicken cells lacking the fen1 gene are hypersensitive to DNA alkylating agents, e.g. methylmethane sulfonate (MMS) and N-methyl-N'-nitro-N-nitrosoguanidine (MNNG), as well as hydrogen peroxide.
FEN1 is found to be increased in many human cancers, including lung, brain cancer, gastric cancer, prostate cancer, pancreatic cancer and breast cancer. […] In particular, elevation of FEN1 in hormone refractory human prostate cancer cells correlates with resistant to various anticancer agents including ionizing radiation, doxorubicin, paclitaxel and vinblastine.
Three uL of reagents (buffer in column 3 and 4 as negative control and 10 nM FEN1 in columns 1, 2, and 5-48) were dispensed into 1,536-well black solid-bottomed plate. Compounds (23 nL) were transferred via Kalypsys pin tool equipped with 1536-pin array (10 nL slotted pins, V&P Scientific, San Diego, CA). The plates were then incubated for 15 min at room temperature, and 1 uL substrate (50 nM final concentration) were added to start the reaction read twice at 0 min read and 15 min on ViewLux reader. Throughout the screen, reagent bottle and all liquid lines were chilled and made light-tight to minimize reagent degradation. All screening operations were performed on a fully integrated robotic system (Kalypsys, San Diego, CA) containing one RX-130 and two RX-90 anthropomorphic robotic arms (Staubli, Duncan, SC). Library plates were screened starting from the lowest and proceeding to the highest concentration, and a "double-dipping" step of the highest concentration was required to access higher concentrations of compounds. Vehicle-only plates, with DMSO being pin-transferred to the entire column 5-48 compound area, were inserted uniformly at the beginning and the end of each library in order to monitor for and record any shifts in the background, which can be affected by reagent dispensers or loss in enzyme activity overtime. Screening data was corrected, normalized, and concentration-effect relationships were derived by using publicly-available curve fitting algorithms developed in-house (http://ncgc.nih.gov/pub/openhts). A four parameter Hill equation was fitted to the concentration-response data by minimizing the residual error between the modeled and observed responses.

Chain of Flap endonuclease 1 (Homo sapiens) (P39748 whole entry, looked up): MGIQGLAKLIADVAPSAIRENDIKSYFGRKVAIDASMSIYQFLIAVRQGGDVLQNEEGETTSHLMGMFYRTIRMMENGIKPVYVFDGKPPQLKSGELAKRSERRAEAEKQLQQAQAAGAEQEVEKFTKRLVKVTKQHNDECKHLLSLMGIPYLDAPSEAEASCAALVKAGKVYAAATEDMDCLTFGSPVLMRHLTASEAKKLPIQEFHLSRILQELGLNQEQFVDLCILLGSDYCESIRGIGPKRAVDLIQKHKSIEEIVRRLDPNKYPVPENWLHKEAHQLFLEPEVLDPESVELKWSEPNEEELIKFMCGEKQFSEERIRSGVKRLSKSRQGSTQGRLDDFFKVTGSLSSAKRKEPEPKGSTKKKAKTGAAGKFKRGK

Structure (SMILES) | outcome
CCCCC/C=C\C/C=C\C/C=C\C/C=C\CCCC(=O)NCC(=O)O | inactive
O=c1[nH]oc2c1CCNC2 | inactive
O=C(CCCN1CCC2(CC1)C(=O)NCN2c1ccccc1)c1ccc(F)cc1 | inactive
CC(NC(C)(C)C)C(=O)c1cccc(Cl)c1 (stereo not given) | inactive
Cc1ncsc1CCCl | inactive
CC(C)N(CCC(C(N)=O)(c1ccccc1)c1ccccn1)C(C)C (stereo not given) | inactive
O=C(O)CCCc1ccc(N(CCCl)CCCl)cc1 | inactive
CC(C)c1cccc(C(C)C)c1O | inactive
NCCc1ccc(O)cc1 | inactive
O=P1(N(CCCl)CCCl)NCCCO1 (stereo not given) | inactive
COc1ccc2c(c1OC)C(=O)O[C@H]2[C@@H]1c2cc3c(cc2CCN1C)OCO3 | inactive
CN1C(=O)CCS(=O)(=O)C1c1ccc(Cl)cc1 (stereo not given) | inactive
C=C(C)[C@H]1CN[C@H](C(=O)O)[C@H]1CC(=O)O | inactive
CC(C)(C)NCC(O)c1ccccc1Cl (stereo not given) | inactive
CC(=O)N1CCN(c2ccc(OC[C@H]3CO[C@](Cn4ccnc4)(c4ccc(Cl)cc4Cl)O3)cc2)CC1 | inactive
